From PubChem BioAssay (EPA / NIEHS) come the findings set out here.

SMILES strings stand for the structures. Calls of active or inactive are those of the source. The calls were made as follows: active = hit-call score of the fitted dose curve at least 0.9, where 1 is the maximum; inactive = score below 0.9.

What all share (conditions): mRNA level, 48 h; actives raise or lower the signal
Read-out in one assay: CYP2C9 (gene 1559)
Description: LTEA_HepaRG_CYP2C9: Life Technologies and Expression Analysis (LTEA) Assay for CYP2C9 using HepaRG (AID 2283484). The gist of the method: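 Eight-point concentration-response (highest 100 uM, half-log dilutions) in HepaRG cells for 48 h; CYP2C9 expression by qRT-PCR normalized to ACTB, GAPDH, POLR2A. Bidirectional fit, DMSO baseline.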

Read-out in a further assay: CYP2E1 (gene 1571)
Briefly: LTEA_HepaRG_CYP2E1: Life Technologies and Expression Analysis (LTEA) Assay for CYP2E1 using HepaRG (AID 2283485). The gist of the method: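 Assay uses 48 h exposure of HepaRG hepatic cells, eight concentrations to 100 uM. Expression of CYP2E1 is quantified by TaqMan qRT-PCR with ACTB, GAPDH and POLR2A normalization; curves fitted in both directions relative to vehicle.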

Read-out in another assay: CYP4A11 (gene 1579)
Description: LTEA_HepaRG_CYP4A11: Life Technologies and Expression Analysis (LTEA) Assay for CYP4A11 using HepaRG (AID 2283486). The gist of the method: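 CYP4A11 transcript levels were quantified by TaqMan qRT-PCR after HepaRG human liver cells were treated for 48 hours with test chemicals (top 100 uM, half-log dilutions, 0.5% DMSO). Gain or loss of signal was fitted relative to DMSO.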

Read-out in assay [1]: Cytochrome P450 3A4 (Homo sapiens) (UniProt P08684)
Description: LTEA_HepaRG_CYP3A4: Life Technologies and Expression Analysis (LTEA) Assay for CYP3A4 using HepaRG (AID 2283487). The gist of the method: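 CYP3A4 transcript measured by TaqMan qRT-PCR and normalized to three housekeeping genes after 48 h chemical exposure of human HepaRG cells. Top concentration 100 uM, half-log steps, 0.5% DMSO vehicle; gain or loss fitted against DMSO baseline.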

Read-out in assay [2]: DNA damage-inducible transcript 3 (DDIT3), DDIT3 (gene 1649)
Description: LTEA_HepaRG_DDIT3: Life Technologies and Expression Analysis (LTEA) Assay for DNA damage-inducible transcript 3 (DDIT3) using HepaRG (AID 2283488). The gist of the method: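 Eight-point concentration-response (100 uM highest, half-log dilutions) in HepaRG, 48 h, duplicate wells. Endpoint: qRT-PCR mRNA, normalized (ACTB, GAPDH, POLR2A), bidirectional fitting with DMSO as baseline.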

Read-out in assay [3]: Pro-epidermal growth factor (Homo sapiens) (UniProt P01133)
Briefly: LTEA_HepaRG_EGF: Life Technologies and Expression Analysis (LTEA) Assay for Epidermal growth factor (EGF) using HepaRG (AID 2283489). The gist of the method:
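qRT-PCR readout of EGF transcript after 48 h chemical exposure of HepaRG cells; eight concentrations from 100 uM down in half-log steps, duplicate wells, 0.5% DMSO vehicle. Bidirectional curve fitting against DMSO baseline.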

Read-out in assay [4]: Early growth response protein 1 (EGR1) transcription factor, EGR1 (gene 1958)
Description: LTEA_HepaRG_EGR1: Life Technologies and Expression Analysis (LTEA) Assay for Early growth response protein 1 (EGR1) transcription factor using HepaRG (AID 2283490). The gist of the method:
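EGR1 expression change in human HepaRG after 48 h chemical exposure, assessed by housekeeping-normalized qRT-PCR; concentration-response up to 100 uM, fitted in both directions against DMSO controls.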

Read-out in assay [5]: Ezrin (EZR), EZR (gene 7430)
Briefly: LTEA_HepaRG_EZR: Life Technologies and Expression Analysis (LTEA) Assay for Ezrin (EZR) using HepaRG (AID 2283491). The gist of the method:
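HepaRG, 48 h chemical exposure, 8-pt half-log series from 100 uM, 0.5% DMSO vehicle, duplicates. Read-out: EZR mRNA by TaqMan qRT-PCR (Fluidigm array), housekeeping-normalized; bidirectional curve fit vs DMSO baseline.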

Read-out in assay [6]: Cytochrome P450 3A7 (Homo sapiens) (UniProt P24462)
Description: LTEA_HepaRG_CYP3A7: Life Technologies and Expression Analysis (LTEA) Assay for CYP3A7 using HepaRG (AID 2283492). The gist of the method: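 CYP3A7 transcript levels were read by TaqMan qRT-PCR on Fluidigm arrays after 48 h chemical exposure of human HepaRG cells, with housekeeping-gene normalisation. Eight half-log concentrations up to 100 uM in 0.5% DMSO were tested in duplicate.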

Read-out in another assay: CYP3A5 (gene 1577)
Description: LTEA_HepaRG_CYP3A5: Life Technologies and Expression Analysis (LTEA) Assay for CYP3A5 using HepaRG (AID 2283493). The gist of the method: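 Readout was CYP3A5 mRNA by qRT-PCR. HepaRG cultures were exposed for 48 h in serum-free induction medium to chemicals at up to 100 uM, and responses were fitted in both directions relative to DMSO vehicle.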

Read-out in assay [7]: Fatty Acid-Binding Protein 1 (FABP1), FABP1 (gene 2168)
Briefly: LTEA_HepaRG_FABP1: Life Technologies and Expression Analysis (LTEA) Assay for Fatty Acid-Binding Protein 1 (FABP1) using HepaRG (AID 2283494). The gist of the method: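 Values reflect bidirectional concentration-response fitting of FABP1 mRNA change against 0.5% DMSO controls. Human HepaRG cultures received eight half-log doses (top 100 uM) for 48 h; expression quantified by TaqMan qRT-PCR with housekeeping-gene normalization.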

Read-out in assay [8]: Cytochrome P450 4A22 (Homo sapiens) (UniProt Q5TCH4)
Briefly: LTEA_HepaRG_CYP4A22: Life Technologies and Expression Analysis (LTEA) Assay for Cytochrome P450 4A22 (CYP4A22) using HepaRG (AID 2283495). The gist of the method: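 HepaRG, 48 h post-plating -> serum-free induction medium; dosed 48 h, duplicate, 8 conc. (100 uM top, half-log), 0.5% DMSO. Readout: CYP4A22 mRNA by qRT-PCR, ACTB/GAPDH/POLR2A normalization; gain/loss fit relative to DMSO.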

Read-out in assay [9]: Cytochrome P450 7A1 (Homo sapiens) (UniProt P22680)
Description: LTEA_HepaRG_CYP7A1: Life Technologies and Expression Analysis (LTEA) Assay for Cytochrome P450 7A1 (CYP7A1) using HepaRG (AID 2283496). The gist of the method:
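Using 0.5% DMSO as vehicle and baseline, chemicals were tested in duplicate over an 8-point range from 100 uM on HepaRG cells for 48 h; qRT-PCR signals were normalised to ACTB, GAPDH and POLR2A.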

Read-out in assay [10]: Glutathione S-Transferase (GSTA2), GSTA2 (gene 2939)
Description: LTEA_HepaRG_GSTA2: Life Technologies and Expression Analysis (LTEA) Assay for Glutathione S-Transferase (GSTA2) using HepaRG (AID 2283497). The gist of the method:
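Oxidative-stress marker GSTA2 is quantified by TaqMan qRT-PCR in HepaRG cultures treated 48 h across an eight-point range to 100 uM. Expression is normalized to endogenous controls and compared with 0.5% DMSO vehicle.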

Read-out in assay [11]: Glutamate-cysteine ligase catalytic (GCLC), GCLC (gene 2729)
Briefly: LTEA_HepaRG_GCLC: Life Technologies and Expression Analysis (LTEA) Assay for Glutamate-cysteine ligase catalytic (GCLC) using HepaRG (AID 2283498). The gist of the method: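 Oxidative-stress marker GCLC is measured as mRNA change in human HepaRG liver cells after 48 h chemical treatment in 0.5% DMSO, eight concentrations from 100 uM. Activity is fitted bidirectionally against vehicle.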

Read-out in assay [12]: growth arrest and DNA damage 45 (GADD45G), GADD45G (gene 10912)
Briefly: LTEA_HepaRG_GADD45G: Life Technologies and Expression Analysis (LTEA) Assay for growth arrest and DNA damage 45 (GADD45G) using HepaRG (AID 2283499). The gist of the method: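 HepaRG, 48 h exposure, top 100 uM, half-log 8-point series, 0.5% DMSO vehicle, duplicates. Readout: GADD45G transcript by qRT-PCR (Fluidigm array), housekeeping-normalised (ACTB/GAPDH/POLR2A). Bidirectional curve fit vs DMSO baseline.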

Read-out in assay [13]: Glutamate-cysteine ligase regulatory (GCLM), GCLM (gene 2730)
Briefly: LTEA_HepaRG_GCLM: Life Technologies and Expression Analysis (LTEA) Assay for Glutamate-cysteine ligase regulatory (GCLM) using HepaRG (AID 2283500). The gist of the method: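 In this multiplexed HepaRG gene-expression assay, GCLM mRNA change after 48 h treatment (8 concentrations, max 100 uM) was scored against DMSO by bidirectional curve fitting.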

Read-out in assay [14]: Glutathione S-transferase M3 (GSTM3), GSTM3 (gene 2947)
Description: LTEA_HepaRG_GSTM3: Life Technologies and Expression Analysis (LTEA) Assay for Glutathione S-transferase M3 (GSTM3) using HepaRG (AID 2283501). The gist of the method:
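qRT-PCR read-out of GSTM3 transcript, normalized to three housekeeping genes, from human HepaRG cells after 48 h chemical exposure. Eight-point half-log series, top 100 uM, 0.5% DMSO vehicle; gain or loss fitted relative to DMSO baseline.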

Read-out in assay [15]: Heat shock 70 kDa protein 1 (HSPA1A), gene 3303
Description: LTEA_HepaRG_HSPA1A: Life Technologies and Expression Analysis (LTEA) Assay for Heat shock 70 kDa protein 1 (HSPA1A) using HepaRG (AID 2283502). The gist of the method:
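An oxidative-stress marker readout: HepaRG cells treated 48 h in duplicate with an eight-point series (highest 100 uM) had HSPA1A mRNA quantified by TaqMan qRT-PCR. Activity was fitted in both directions using 0.5% DMSO as baseline.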

Read-out in assay [16]: Hypoxia-inducible factor 1-alpha (Homo sapiens) (UniProt Q16665)
Description: LTEA_HepaRG_HIF1A: Life Technologies and Expression Analysis (LTEA) Assay for Hypoxia-inducible factor 1 (HIF1A) Trancription factor using HepaRG (AID 2283503).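 Also: HIF1A transcript by TaqMan qRT-PCR normalized to ACTB GAPDH and POLR2A.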 The gist of the method:
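Gain- or loss-of-signal HIF1A mRNA changes are fitted against a DMSO baseline. HepaRG cultures receive eight concentrations, highest 100 uM, for 48 h in serum-free induction medium with 0.5% DMSO.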

Chain of Cytochrome P450 3A4 (Homo sapiens) (P08684 whole entry, looked up): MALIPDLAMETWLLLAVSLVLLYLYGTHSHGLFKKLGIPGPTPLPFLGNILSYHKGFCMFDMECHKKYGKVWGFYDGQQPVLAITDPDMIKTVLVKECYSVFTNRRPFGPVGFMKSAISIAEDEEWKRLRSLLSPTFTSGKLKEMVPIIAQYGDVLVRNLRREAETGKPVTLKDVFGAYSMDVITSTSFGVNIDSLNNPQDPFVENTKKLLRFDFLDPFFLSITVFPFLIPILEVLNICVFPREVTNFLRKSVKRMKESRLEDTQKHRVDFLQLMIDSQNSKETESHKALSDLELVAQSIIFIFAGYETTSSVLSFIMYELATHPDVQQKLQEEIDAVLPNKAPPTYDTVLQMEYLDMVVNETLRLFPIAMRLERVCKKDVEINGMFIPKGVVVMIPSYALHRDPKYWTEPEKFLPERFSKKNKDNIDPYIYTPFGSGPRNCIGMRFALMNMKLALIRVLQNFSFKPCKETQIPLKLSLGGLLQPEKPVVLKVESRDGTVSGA
Chain of Cytochrome P450 3A7 (Homo sapiens) (P24462 whole entry, looked up): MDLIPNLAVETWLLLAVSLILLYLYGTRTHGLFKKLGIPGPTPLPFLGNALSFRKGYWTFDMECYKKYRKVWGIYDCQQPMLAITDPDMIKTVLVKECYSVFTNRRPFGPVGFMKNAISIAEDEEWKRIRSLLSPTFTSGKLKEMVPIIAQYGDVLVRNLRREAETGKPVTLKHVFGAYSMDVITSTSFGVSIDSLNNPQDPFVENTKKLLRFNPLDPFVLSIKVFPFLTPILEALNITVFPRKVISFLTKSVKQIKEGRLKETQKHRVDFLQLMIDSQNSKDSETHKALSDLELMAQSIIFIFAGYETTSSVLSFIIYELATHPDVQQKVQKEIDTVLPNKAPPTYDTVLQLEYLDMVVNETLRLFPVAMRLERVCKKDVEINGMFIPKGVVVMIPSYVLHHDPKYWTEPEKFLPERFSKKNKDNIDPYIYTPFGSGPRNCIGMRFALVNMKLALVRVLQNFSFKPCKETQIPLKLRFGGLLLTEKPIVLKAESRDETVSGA
Chain of Hypoxia-inducible factor 1-alpha (Homo sapiens) (Q16665 whole entry, looked up): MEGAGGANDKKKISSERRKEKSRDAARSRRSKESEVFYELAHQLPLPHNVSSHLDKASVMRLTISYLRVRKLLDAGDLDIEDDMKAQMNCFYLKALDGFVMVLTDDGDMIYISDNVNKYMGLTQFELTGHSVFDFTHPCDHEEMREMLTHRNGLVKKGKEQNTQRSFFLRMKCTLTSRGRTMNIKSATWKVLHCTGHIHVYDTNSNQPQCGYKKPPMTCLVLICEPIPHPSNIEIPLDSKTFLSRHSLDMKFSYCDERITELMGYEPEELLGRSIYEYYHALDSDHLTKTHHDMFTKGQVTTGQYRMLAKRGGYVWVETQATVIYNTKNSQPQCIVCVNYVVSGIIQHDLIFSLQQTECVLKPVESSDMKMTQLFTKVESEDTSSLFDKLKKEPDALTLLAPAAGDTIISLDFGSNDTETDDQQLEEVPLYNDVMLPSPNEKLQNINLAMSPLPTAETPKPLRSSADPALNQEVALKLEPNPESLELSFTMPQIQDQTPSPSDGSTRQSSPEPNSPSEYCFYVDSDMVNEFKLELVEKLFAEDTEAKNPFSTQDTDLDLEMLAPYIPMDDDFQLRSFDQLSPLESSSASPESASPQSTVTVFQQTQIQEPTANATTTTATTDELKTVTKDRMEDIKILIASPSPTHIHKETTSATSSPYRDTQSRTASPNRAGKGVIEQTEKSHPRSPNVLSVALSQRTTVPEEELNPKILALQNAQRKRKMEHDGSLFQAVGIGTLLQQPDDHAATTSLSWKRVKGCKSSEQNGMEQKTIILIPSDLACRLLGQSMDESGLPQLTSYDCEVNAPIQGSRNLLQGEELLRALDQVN

Turning to `CCOC(=O)[C@]1(c2ccccc2)Oc2ccccc2[C@@H]1N`, the AC50 (in general, the midpoint of the concentration-response curve, whichever way the signal moves) is 74.3 µM (active) with CYP2C9 (gene 1559); 75.2 µM (active) with CYP2E1 (gene 1571); 79.7 µM (active) with CYP4A11 (gene 1579); 80 µM (active) in assay [1]; 76.8 µM (active) in assay [2]; 75.6 µM (active) in assay [3]. The AC50 in assay [6] is 85.4 µM (active); in assay [7], 90.1 µM (active); in [8] it was 71.6 µM (active); in assay [9], 90.5 µM (active); in assay [10], 76.1 µM (active); in assay [11] it was 82.4 µM (active). The results for the half-maximal activity concentration (AC50) in assay [12] and in assay [13] were 87.9 µM (active) and 76.9 µM (active), respectively. Further, the molecule was called inactive (in assay [4]; in assay [5]; in the assay with CYP3A5 (gene 1577); in [14]; in assay [15]).
As for `Clc1ccc(C(c2ccc(Cl)cc2)C(Cl)Cl)cc1`, the molecule was called inactive (with CYP2C9 (gene 1559); in [2]; in [3]; in assay [4]; in assay [5]; in [10]). For the same molecule, the molecule was called inactive in assay [11], in [12], in [13], in assay [15] and in [16]. Besides, the AC50 with CYP2E1 (gene 1571) was 52.5 µM (active); with CYP4A11 (gene 1579), 50 µM (active); in assay [1], 10 µM (active); in [6], 9.55 µM (active); with CYP3A5 (gene 1577) it was 29.7 µM (active); in assay [7], 54.7 µM (active). For the same molecule, the AC50 is 22.4 µM (active) in assay [8] and 22.5 µM (active) in assay [9].
For the molecule `c1ccc(C2CO2)cc1` (stereo not given), the outcome (in the assay with CYP2C9 (gene 1559); with CYP2E1 (gene 1571); in the assay with CYP4A11 (gene 1579); in [1]; in assay [2]; in assay [3]) was inactive. Also, the result (in assay [4]; in assay [5]; in assay [6]; in the assay with CYP3A5 (gene 1577); in assay [7]; in assay [8]) was inactive. Also, the outcome in assay [9], in assay [10], in [11], in assay [12], in assay [13] and in [15] was inactive.
With `COP(=S)(OC)SCN1C(=O)c2ccccc2C1=O`, the call (in the assay with CYP2C9 (gene 1559); with CYP2E1 (gene 1571); with CYP4A11 (gene 1579); in assay [1]; in [2]; in assay [3]) was inactive. Further, the outcome (in assay [4]; in [5]; in assay [6]; in the assay with CYP3A5 (gene 1577); in [8]; in [9]) was inactive. The outcome in [10], in assay [11], in assay [12], in [13], in assay [14] and in assay [15] was inactive. Further, the molecule was classed as inactive in assay [16].
